Cav3 T inh = Cav3.2 calcium influx blockers – cell-based, Fluo-4 calcium fluorescence, FDSS, MLSMR library, primary screen. Voltage-dependent T-type calcium channel subunit alpha-1H (Homo sapiens), O95180. Cav3.2-expressing cells; active compounds read low. B-score at 10 µM. 100,000 tested, 4% active. AID 449739, 2010;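 active = single-dose well whose peak fluorescence ratio is a statistical outlier from its plate by either plate-standardised score or position-corrected B-score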
CYP2C19 inhib = blockers of cytochrome P450 2C19 activity – biochemical, luminescence, ADME assay, primary screen; CYP2C19 Supersomes, luciferin-H EGE luminescence, 30 min; inhibition, % at 5 µM; P33261; 96,000 tested, 21% active;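 active = CYP2C19 inhibition above a set limit at 5 µM in the primary screen, cut at about 50% in these data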
Target sequence (P33261 whole entry, looked up): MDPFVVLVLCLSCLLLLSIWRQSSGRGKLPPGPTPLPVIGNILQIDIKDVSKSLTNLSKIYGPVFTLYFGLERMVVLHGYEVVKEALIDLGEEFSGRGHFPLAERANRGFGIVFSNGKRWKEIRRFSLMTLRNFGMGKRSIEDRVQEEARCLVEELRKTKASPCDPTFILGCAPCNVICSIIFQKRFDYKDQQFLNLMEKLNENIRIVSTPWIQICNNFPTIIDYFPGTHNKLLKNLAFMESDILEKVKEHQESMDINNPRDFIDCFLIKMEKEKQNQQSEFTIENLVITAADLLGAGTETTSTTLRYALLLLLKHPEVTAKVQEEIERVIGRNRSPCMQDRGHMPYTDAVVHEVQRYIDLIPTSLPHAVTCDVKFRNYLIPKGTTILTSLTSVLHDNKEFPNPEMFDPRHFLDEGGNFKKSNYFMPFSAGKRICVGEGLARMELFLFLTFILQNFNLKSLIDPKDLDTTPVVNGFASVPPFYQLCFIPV
CYP2C19 act = human CYP2C19 activators, primary screen, biochemical, luminescence | activation factor at 5 µM | Cytochrome P450 2C19 (Homo sapiens), P33261 | recombinant CYP2C19, luciferin-H EGE luminescence; active compounds read high; 0 = fully inhibited enzyme, 1 = untreated enzyme | 96,000 tested, under 10 active;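 active = activation factor of at least 2 at 5 µM in the primary screen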
CYP2C9 inh = blockers of cytochrome P450 2C9 activity – biochemical, luminescence, ADME assay, primary screen. P11712. CYP2C9 Supersomes, luciferin-H conversion. inhibition, % at 5 µM. 96,000 tested, 20% active;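 active = blocking of liver enzyme CYP2C9 beyond about 50% at 5 µM, limit read from the data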
CYP2C9 act = human CYP2C9 activators, primary screen, biochemical, luminescence | Cytochrome P450 2C9 (Homo sapiens), P11712 | recombinant CYP2C9, luciferin-H conversion; active compounds read high; factor 1 = untreated enzyme, 0 = blocked | activation factor at 5 µM | 96,000 tested, 1.4% active | AID 1024, 2008;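 active = activation factor of 2 or more for CYP2C9 at a 5 µM dose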
Numbers stand for hits; . = inactive; / = no result shown. Shown are actives, neighbours in structure and some others; about 27% of the full set was active somewhere.

SMILES	Cav3 T inh	CYP2C19 inhib	CYP2C19 act	CYP2C9 inh	CYP2C9 act
CSc1ncc(Cl)c(C(=O)NCc2ccc3c(c2)OCO3)n1	.	.	.	.	.
COc1ccc(OC)c(-c2[nH]nc3c2C(c2ccco2)C(C#N)=C(N)O3)c1 (stereo not given)	.	80.4	.	.	.
COc1cccc(-n2c(SC)nnc2-c2c[nH]c3ccccc23)c1	.	62.0	.	.	.
CCOC(=O)CN(C(=O)CSc1nnc(CNc2ccc(F)cc2)n1C)c1ccccc1	.	.	.	.	.
Cc1ccc(Cn2cc(SCC(=O)Nc3nccs3)c3ccccc32)cc1	-6	.	.	91	.
c1c2c(cc3sc(N4CCOCC4)nc13)OCO2	.	.	.	.	.
C=CCn1c(SC/C=C/c2ccccc2)nnc1-c1sc(N)nc1C	.	.	.	.	.
O=C(CCSCCC(=O)NCc1cccs1)NCc1cccs1	.	.	.	62.5	.
Cc1ccc(SCCNC(=S)Nc2ccccc2)cc1	-6.1	.	.	.	.
O=C(OCC(=O)N(C1CCCCC1)C1CCCCC1)c1cnccn1	.	54	.	.	.
NC(=O)CN1CCN(C(=O)Nc2ccccc2)CC1	.	.	.	.	.
Cc1ccc(-c2cc(C(F)F)n3ncc(C(=O)Nc4ccc(S(=O)(=O)Nc5ccccc5C)cc4)c3n2)cc1	.	.	.	82	.
C=CCC(Nc1ccccc1)C12C=CC(O1)C(C(=O)OC)=C2C(=O)OC (stereo not given)	.	/	/	/	/
O=C(CSc1nc2scc(-c3ccco3)c2c(=O)n1-c1ccccc1)NCC1CCCO1 (stereo not given)	.	52	.	71	.
O=C1C[C@@H](c2ccc(O[C@@H]3O[C@H](CO)[C@@H](O)[C@H](O)[C@H]3O)cc2)Oc2cc(O)ccc21	.	/	/	/	/
O=C1c2ccccc2C(Nc2ccc(S(=O)(=O)N3CCOCC3)cc2)N1c1ccccn1 (stereo not given)	.	.	.	77	.
CCCCCNc1nc(NCCCO)c(C#N)c2c1CN(C)CC2	.	.	.	54	.
O=C(NCCc1c[nH]c2ccccc12)C(=O)Nc1ccccc1	.	/	/	/	/
Cc1ccc(N=Nc2c(N)[nH]n3c(=O)c4c(nc23)CCCC4)cc1	/	.	.	.	.
O=C(NCc1ccc(Cl)cc1)C1CCC(CNc2c(N3CCCCC3)c(=O)c2=O)CC1 (stereo not given)	.	/	/	/	/
O=C1CN(C(=O)CSc2nncn2-c2ccccc2)c2ccccc2N1	.	.	.	.	.
O=C(CSc1nnc(-c2ccccn2)n1Cc1ccco1)Nc1ccc2c(c1)OCO2	.	.	.	.	.
O=C(CCCOc1ccccc1)N1CCN(c2ccccc2)CC1	-4.33	62.4	.	78.1	.
C/C(=N/Nc1nc(-c2ccc(Cl)cc2)cs1)c1cccs1	.	.	.	.	.
CC(/C=C/c1ccccc1)=N\NC(N)=S	.	.	.	.	.
SMILES	Cav3 T inh	CYP2C19 inhib	CYP2C19 act	CYP2C9 inh	CYP2C9 act
Cc1ccc(Nc2nc3ccccc3[nH]2)nc1	.	/	/	/	/
Cc1noc(C)c1CSc1nc2ccccc2nc1NS(=O)(=O)c1ccc(Cl)cc1	-8.1	.	.	87	.
Cc1cc(/C=C(/C#N)c2cccc(F)c2)c(C)n1-c1cccnc1	.	89	.	99	.
COc1ccc2cc(C(c3nnnn3C(C)(C)C)N3CCc4ccccc4C3)c(=O)[nH]c2c1 (stereo not given)	/	65.0	.	94.0	.
Cc1c(Cl)cccc1Nc1nc(N)nc(CSc2ncccn2)n1	.	52	.	67	.
O=[N+]([O-])c1ccc(-c2cnc(SCc3ccccc3Cl)[nH]2)cc1	.	.	.	52	.
COc1ccc(C(=O)CSc2nnc(-c3cc4ccccc4cc3O)n2Cc2ccco2)cc1	.	.	.	80.2	.
COc1ccccc1NC(=O)CSc1nnc(-c2ccc(C)cc2)o1	.	.	.	.	.
O=C(Nc1ccc(N2CCN(C(=O)c3ccccc3)CC2)c(Cl)c1)c1ccc(Br)o1	.	.	.	50.6	.
COc1ccccc1-c1nnc2sc(-c3cnccn3)nn12	.	75	.	.	.
COc1ccc(/C=C2\CCc3ccccc3C2=O)cc1OC	.	.	.	52.7	.
Nc1ccccc1-c1nnc(SCc2ccccc2F)[nH]c1=O	.	.	.	.	.
O=C(CSc1nc2ccccc2s1)c1cc2ccccc2o1	.	.	.	.	.
COc1ccccc1NC(=O)NCCN1C(=O)C2C3C=CC(C3)C2C1=O (stereo not given)	.	66	.	.	.
CCC(C)NCCOCCSc1ccc(Cl)cc1 (stereo not given)	.	.	.	.	.
c1ccc(C(c2nnnn2Cc2ccco2)N2CCN(c3nc4ccccc4s3)CC2)cc1 (stereo not given)	-3.4	/	/	/	/
O=c1n(Cc2ccccc2F)c2ccccc2n1Cc1ccccc1F	.	/	/	/	/
Cc1ccc(OCC(=O)Nc2ccc(N(C)C)cc2)cc1	.	87	.	.	.
Cc1cccc(-c2nsc(SCC(=O)N3CCCC3)n2)c1	.	50	.	.	.
Cc1nc(NC2=NCN(Cc3cccnc3)CN2)nc2c(C)cccc12	/	.	.	.	.
Cc1nn(CC(=O)Nc2ccc3c(c2)oc2ccccc23)c(=O)c2ccccc12	/	.	.	.	.
O=C(O)C1C2C=CC3(CN(C/C=C/c4ccccc4)C(=O)C13)O2 (stereo not given)	.	.	.	.	.
COc1ccc2nc(NC(=O)CN(c3ccc(C)cc3)S(=O)(=O)c3c(C)nn(C)c3C)sc2c1	.	.	.	68	.
CN(C[C@H](Cc1ccccc1)N(C[C@H](Cc1ccccc1)N(CCc1cc(C(F)(F)F)cc(C(F)(F)F)c1)N=O)N=O)N=O	.	/	/	/	/
CCOC(=O)CCN(Cc1cccs1)S(=O)(=O)c1ccc(F)cc1	.	75	.	.	.
Cc1nc2ccccc2c2oc(C(=O)N3CCN(C(=O)c4ccco4)CC3)cc12	.	.	.	.	.
COC(=O)c1cc(Br)c(=O)n(-c2cccc(F)c2)c1	.	52.0	.	.	.
COCCOC(=O)c1[nH]c2c(c1C)C(=O)CC(c1cc(OC)ccc1OC)C2 (stereo not given)	.	.	.	59	.
